Values without a mark were called inactive. The rule behind the calls is not given here.

Here are results for 38 molecules from paper PMC13494018.

Sequence of VTCN1, Q7Z7D3 (Q7Z7D3 whole entry): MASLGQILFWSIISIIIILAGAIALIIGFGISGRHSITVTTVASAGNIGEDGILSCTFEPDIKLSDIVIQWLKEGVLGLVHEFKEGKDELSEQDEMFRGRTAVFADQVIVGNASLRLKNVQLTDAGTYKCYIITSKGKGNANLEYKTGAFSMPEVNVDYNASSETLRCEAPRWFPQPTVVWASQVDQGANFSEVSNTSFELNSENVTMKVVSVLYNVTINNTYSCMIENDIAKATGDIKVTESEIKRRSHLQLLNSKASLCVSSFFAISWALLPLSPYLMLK
Sequence of PDL1, Q9NZQ7 (Q9NZQ7 whole entry): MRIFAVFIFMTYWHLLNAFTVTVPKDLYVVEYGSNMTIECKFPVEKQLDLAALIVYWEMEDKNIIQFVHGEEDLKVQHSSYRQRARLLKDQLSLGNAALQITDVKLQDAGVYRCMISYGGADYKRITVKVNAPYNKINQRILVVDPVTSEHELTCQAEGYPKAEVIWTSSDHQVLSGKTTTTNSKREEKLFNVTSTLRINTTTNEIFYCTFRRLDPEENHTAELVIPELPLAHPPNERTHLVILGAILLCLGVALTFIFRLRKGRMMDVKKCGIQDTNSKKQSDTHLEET

B1: d3r1_design_ppi_121_dldesign_0_cycle1_af2pred (protein)
chain: MKALEEAKKAAEKVKKLAKEAKELGDEETAKGLKEMEEEIKKLYKKAKEDPSKAEEYAEIAKKIAEIAKKHYEESKKKLEKEKE
Turning to B1, the “binding in a display sort” value in the experiment with VTCN1, Q7Z7D3 was “not found”.

B2: d3r1_design_ppi_175_dldesign_0_cycle1_af2pred (protein)
chain: GSAATLAATAAKLAVKSAKKEMEEAKKNPETGPERLEKYAEILEKAAKDAKATGTAEAKEAAKEAEKEAKKAKEEAKKLK
Regarding B2, the “binding in a display sort” value with VTCN1, Q7Z7D3 was “not found”.

B3: d8r1_design_ppi_1117_dldesign_0_cycle1_af2pred (protein)
chain: AAAEAQARALAAELLAEAFDDPELAARALALPPHHAAALAAGQIVAKKSDEEAAAAVARANQVHALAAAAAAAA
Turning to B3, the “binding in a display sort” value with PDL1, Q9NZQ7 was “not found”.

B4: d3r1_design_ppi_123_dldesign_0_cycle1_af2pred (protein)
chain: DPAVETTKANGKALLTKVAKEAAEVAAKIDPAKAKEITDYAAKALKAGDVTEIAKAVKKVSEELEKYKKELEKKEKEA
With B4, the “binding in a display sort” value with VTCN1, Q7Z7D3 was “not found”.

B5: d3r1_design_ppi_404_dldesign_0_cycle1_af2pred (protein)
chain: NKVEVAQKAYDKAKEAKEKMIKEAKENPEAKPKIPEIEALMKKAQEEAVGKAVELLDKGATPEEALKAAEKIIKEAEKKAKEIIE
With B5, the “binding in a display sort” value in the experiment with VTCN1, Q7Z7D3 is “not found”.

B6: d3r1_design_ppi_369_dldesign_0_cycle1_af2pred (protein)
chain: AVPAELREILSKQALAKMEELEKEAKEKADTPEGLEVMEEAAEWFREAAKGLRAAGDEETAKKMEEKAKELEELAKEKKEK
As to B6, in the experiment with VTCN1, Q7Z7D3, the “binding in a display sort” value was “not found”.

B7: d3r1_design_ppi_687_dldesign_0_cycle0_af2pred (protein)
chain: MKKEEEEKKKKEKLKKKVEEKKEELKELKKAKEELEKAIEKLKPLAEKDPRIKANAEAAKKAAEEELKKKEEELEKLKKELE
Consider B7, for which the “binding in a display sort” value with VTCN1, Q7Z7D3 is “not found”.

B8: d3r1_design_ppi_123_dldesign_0_cycle0_af2pred (protein)
chain: SENDKITLEQAKKLLEKEAKRAAEVAEKIDKEKAKKIKKYAEEALKKGKLTELAKAVKKVSEELEKYEKKLKEEEEKA
For B8, the “binding in a display sort” value with VTCN1, Q7Z7D3 was “not found”.

B9: d3r1_design_ppi_541_dldesign_0_cycle1_af2pred (protein)
chain: MEEEKKKIEEEIEEVKEALKEAEKLFAKDPVAGAKYAENLAIALKKRGLSEEAINLAKEAAEKLKAEAEKVKAA
On to B9, for which the “binding in a display sort” value with VTCN1, Q7Z7D3 is “not found”.

B10: d3r1_design_ppi_576_dldesign_0_cycle1_af2pred (protein)
chain: GEEEEKAKETIKKMEELAKKGAENPEKGKEYVAEAMRIGRETAKELSEEVGEKVLKKAEEIASEAMKKVLENKKKLA
Regarding B10, the “binding in a display sort” value with VTCN1, Q7Z7D3 is “not found”.

B11: d3r1_design_ppi_688_dldesign_0_cycle0_af2pred (protein)
chain: MEELAEKAAKTASAALKEYATEEEKEEAEKKSKEFEKLAEEGKKNPEKAEEVLKELLEKAKEYQKKLEEKEKKEKEE
In the case of B11, in the experiment with VTCN1, Q7Z7D3, the “binding in a display sort” value is “not found”.

B12: d3r1_design_ppi_135_dldesign_0_cycle1_af2pred (protein)
chain: GSLEEYEKLLAENSKLAVEKATKAAKEEVKKKGTEEAAKEATKRLEALAKALKSSGFKGTKEEAEKAKEAAKKLEKEAKKIAK
On to B12, for which the “binding in a display sort” value with VTCN1, Q7Z7D3 is “not found”.

B13: d3r1_design_ppi_79_dldesign_0_cycle0_af2pred (protein)
chain: MTDEEIAKKLIEVAKKAKEEAEKKLKDDPEKVKKVKEIAEEAIKEAKKDPKKGPEALQKAAEEMEKLVKE
As for B13, the “binding in a display sort” value in the experiment with VTCN1, Q7Z7D3 is “not found”.

B14: d8r1_design_ppi_92_dldesign_0_cycle1_af2pred (protein)
chain: ERERERAAIRALLATVDAEYAKAAKEGPEAADAGIERVAAAAAAAGALGPDTASAGRFAVGVYRTLAEKVKAAWAA
Consider B14, for which, in the experiment with PDL1, Q9NZQ7, the “binding in a display sort” value is “not found”.

B15: d3r1_design_ppi_578_dldesign_0_cycle1_af2pred (protein)
chain: MEELEEAKKRAEELKKEVEENKEKFKEASKEAQELADNSLKAIKAAFKYIEEKEEVENAKRAVEVAEENYKKAKELAEKLLKEK
On to B15, for which, in the experiment with VTCN1, Q7Z7D3, the “binding in a display sort” value was “not found”.

B16: d3r1_design_ppi_608_dldesign_0_cycle1_af2pred (protein)
chain: ATEEAKKYAEKAKELAKKAEEAAKKEGVEAGEEYLEKAKEEVLKAYKYAAESGDEEAKKAAEEALEAVEKAEKEIEKIKKEKE
For B16, the “binding in a display sort” value in the experiment with VTCN1, Q7Z7D3 was “not found”.

B17: d8r1_design_ppi_427_dldesign_0_cycle0_af2pred (protein)
chain: MSRIAAWVIAAISAAATDPAEADKVAARAAEEALANPEKADEALALAAETARAAGLDAATVDAAVARIRALVAAL
For B17, the “binding in a display sort” value in the experiment with PDL1, Q9NZQ7 is “not found”.

B18: d8r1_design_ppi_1354_dldesign_0_cycle1_af2pred (protein)
chain: SRAAAAKAFGKAAVEQLKKLAKAAGAEEARKLAKQLQADFAAFAAAVPEVAAEFKAAAEAAKKAAEEVAKEQEAKAAAAAAA
Take B18: the “binding in a display sort” value with PDL1, Q9NZQ7 was “not found”.

B19: d3r1_design_ppi_418_dldesign_0_cycle0_af2pred (protein)
chain: SEAEAVKATLKGAKETVKELKKEAEKNPEKAEEYAKEAEKIAKAAEKLAEKSSEEAKKEAKEVKEEAKEAKKLAKKIIEEKKAKE
For B19, in the experiment with VTCN1, Q7Z7D3, the “binding in a display sort” value is “not found”.

B20: d3r1_design_ppi_25_dldesign_0_cycle1_af2pred (protein)
chain: SMAAKSAELRAESRRESILAAARQFAAENPAQGPRALAKAEELVAKAKEFAAATKDPAEAAAFAAQQAEEFRAYLAALEAEAA
For the molecule B20, the “binding in a display sort” value in the experiment with VTCN1, Q7Z7D3 is “not found”.

B21: d3r1_design_ppi_36_dldesign_0_cycle1_af2pred (protein)
chain: EEERLKEAEETYKKLLEELYKESLKEIEEAAKKGPEAAKKALEKAKAEFDEYEKGLLPEYAKEVKEKLEKEAEKLIKKAK
In the case of B21, in the experiment with VTCN1, Q7Z7D3, the “binding in a display sort” value was “not found”.

B22: d8r1_design_ppi_568_dldesign_0_cycle1_af2pred (protein)
chain: AARHLALAIRGVLKADDAGDAEAAAKAKALLAKAAAALAAGDEAAAKAYATQAAAVADPAYAPVAEAVAAAAAA
With B22, the “binding in a display sort” value with PDL1, Q9NZQ7 is “not found”.

B23: d3r1_design_ppi_404_dldesign_0_cycle0_af2pred (protein)
chain: SMTEIAQKAYEKAEEARKKMLKKAEEDPEARPKLPEIEALMKEAREKAVSAVVELLTKGESEEEAMKKAEEIIEEAKKEAEKIMK
Take B23: in the experiment with VTCN1, Q7Z7D3, the “binding in a display sort” value was “not found”.

B24: d3r1_design_ppi_53_dldesign_0_cycle1_af2pred (protein)
chain: ASEADRAQVRAEGMAEALKLRAEAAAPLLSPEAVAEIKALAEKMAADPENRDAYYAAAVALLDAALAAAKA
For B24, in the experiment with VTCN1, Q7Z7D3, the “binding in a display sort” value is “not found”.

B25: d3r1_design_ppi_677_dldesign_0_cycle1_af2pred (protein)
chain: MEEKKKKIDEKLILAGELAKKNGLLGEIVAKKAIEEGRKAGITEFSEEAVEALKIAFAAGAAARAALAAALA
With B25, the “binding in a display sort” value in the experiment with VTCN1, Q7Z7D3 is “not found”.

B26: d3r1_design_ppi_418_dldesign_0_cycle1_af2pred (protein)
chain: DKNEAIKNTLKGAEKAVKELKKEAIKDPEKAEEYAKRAEEIAKAAKELAKQGTEEAKEEAKKVEKEAKEAKKEAKKVVEEKKKKE
As for B26, the “binding in a display sort” value with VTCN1, Q7Z7D3 was “not found”.

B27: d3r1_design_ppi_595_dldesign_0_cycle1_af2pred (protein)
chain: DLFKKGIEEAEKAYKKYPKLGLAVAQLVLAKYFLEAAKKSTPEEAKNYLEAAKLALEKSKELLKEVEAKLKAE
For B27, the “binding in a display sort” value with VTCN1, Q7Z7D3 was “not found”.

B28: d3r1_design_ppi_578_dldesign_0_cycle0_af2pred (protein)
chain: MEELEEARKRADELEKEVKKLEPLFKEASKEAAELAENAKKAIEAAKKFIEDKSQIELAQRAVDQAEKNLKLAKELMEKILKEK
For the molecule B28, in the experiment with VTCN1, Q7Z7D3, the “binding in a display sort” value is “not found”.

B29: d3r1_design_ppi_237_dldesign_0_cycle0_af2pred (protein)
chain: TPLEQLGKLVKEAKKAAKEAKELIKKGKAKEAAKLAREAAKKQIEKAKKIGEEYPEAKASAEAAAAYIEALAKEVEKEAKAAEA
Turning to B29, in the experiment with VTCN1, Q7Z7D3, the “binding in a display sort” value was “not found”.

B30: d3r1_design_ppi_340_dldesign_0_cycle1_af2pred (protein)
chain: EKEKVRKEAEKAIKKAKAAAKAAKAGKDLKAAEKAVKEAAKAAKAAVEAGDPELAEKVAKAAQEASTALNAALSKRLAA
On to B30, for which the “binding in a display sort” value with VTCN1, Q7Z7D3 is “not found”.

B31: d3r1_design_ppi_168_dldesign_0_cycle1_af2pred (protein)
chain: ANKEEAKKAATEGQDAMAELRALKKEGGDPEEIKKAGDKAIESYEKAGELDPSIKERADKMIEAAKKLTEEGIKASKEK
B31: in the experiment with VTCN1, Q7Z7D3, the “binding in a display sort” value is “not found”.

B32: d3r1_design_ppi_230_dldesign_0_cycle1_af2pred (protein)
chain: TLAESALKALKVIGKAAVEVAKELGEEVYKKVKKEVEKLLKEVESASPEERAKLAAEAAKKMQKKLEELEKLLKEKKKK
As for B32, in the experiment with VTCN1, Q7Z7D3, the “binding in a display sort” value is “not found”.

B33: d8r1_design_ppi_1244_dldesign_0_cycle0_af2pred (protein)
chain: EEEEKEEKETYEKAYYLAKAAINAVNTGKEAAVASGKAALIAAGKLIPEWAAEAKAAKTAEEIKAVAEKLAEAAKKKIE
Take B33: in the experiment with PDL1, Q9NZQ7, the “binding in a display sort” value is “not found”.

B34: d3r1_design_ppi_589_dldesign_0_cycle1_af2pred (protein)
chain: MEEDAKKAQEVADLLAKTAATGPAYADEAIAKTAEVLGPYFAEKLKKAIAAGPEEVKKMYDIVKQHAENIKAA
On to B34, for which the “binding in a display sort” value with VTCN1, Q7Z7D3 was “not found”.

B35: d3r1_design_ppi_121_dldesign_0_cycle0_af2pred (protein)
chain: DEALKTAEKAAKEVEELAKEAKEAGDEETAKGLEEMLEKIKELLEKAKKDPSKAKEYAKTAEAIAKVAKKNYEESLKKLKEEKE
For the molecule B35, in the experiment with VTCN1, Q7Z7D3, the “binding in a display sort” value was “not found”.

B36: d3r1_design_ppi_130_dldesign_0_cycle0_af2pred (protein)
chain: SASEKANNELAAKLAVESAKKYLEEAEKLEKEDKEKAKKLLKEIAEKAEAGVKAFADSPEAPELKKLAEEAKAKIEEI
With B36, the “binding in a display sort” value with VTCN1, Q7Z7D3 is “not found”.

B37: d3r1_design_ppi_648_dldesign_0_cycle0_af2pred (protein)
chain: GEEAAKKSKEAEKALEEAKKILKEGGKEGEEKAKKLVEEKVKELKKWGKETGTGGEALAKILKEEFEKAKKEK
For the molecule B37, the “binding in a display sort” value with VTCN1, Q7Z7D3 was “not found”.

B38: d8r1_design_ppi_860_dldesign_0_cycle0_af2pred (protein)
chain: DEAYELAAEALARASELRAAAAAARAARGAAGVAEAAALDAEAVRVLEEAAKKLKALGSGLGKNLEAAARRLAERAAAATAAARA
With B38, the “binding in a display sort” value with PDL1, Q9NZQ7 is “not found”.
